Assay results reported in PubChem BioAssay (Tox21).
Values joined by “and” are separate entries in the source; they are usually repeats but may differ in a detail not shown here. Equal entries are not always repeated. Records with an inconclusive call do not appear. Some structures have more than one record in an assay (separate samples or runs), and their calls can disagree. Active and inactive are the calls of the source. Unless noted, calls follow the shape of the dose curve; as a rule, active = well fitted curve in the direction sought with a large enough effect in the repeat runs; inconclusive = weak or mixed curves; inactive = no such curve, though single readings can be large; an effect the other way counts as inactive or inconclusive.

Legend:
[1] = qHTS assay to identify aromatase inhibitors - cell viability counter screen (AID 743084);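 also: cells stimulated with testosterone during compound exposure; nearly all actives have a fitted effect of over 55% in size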; also: potency is read from the fitted curve at half-maximal effect
[2] = biological target: Aryl hydrocarbon receptor (Homo sapiens) (UniProt P35869); assay: qHTS assay to identify small molecule that activate the aryl hydrocarbon receptor (AhR) signaling pathway (AID 743085); also: nearly all actives have a fitted effect of over 15% in size; also: potency is read from the fitted curve at half-maximal effect;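 as to activation: HG2L7.5c1 human HepG2 liver cells with stably integrated DRE-driven firefly reporter; series mostly up to about 70 µM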
Sequence of Aryl hydrocarbon receptor (Homo sapiens) (P35869 whole entry, looked up): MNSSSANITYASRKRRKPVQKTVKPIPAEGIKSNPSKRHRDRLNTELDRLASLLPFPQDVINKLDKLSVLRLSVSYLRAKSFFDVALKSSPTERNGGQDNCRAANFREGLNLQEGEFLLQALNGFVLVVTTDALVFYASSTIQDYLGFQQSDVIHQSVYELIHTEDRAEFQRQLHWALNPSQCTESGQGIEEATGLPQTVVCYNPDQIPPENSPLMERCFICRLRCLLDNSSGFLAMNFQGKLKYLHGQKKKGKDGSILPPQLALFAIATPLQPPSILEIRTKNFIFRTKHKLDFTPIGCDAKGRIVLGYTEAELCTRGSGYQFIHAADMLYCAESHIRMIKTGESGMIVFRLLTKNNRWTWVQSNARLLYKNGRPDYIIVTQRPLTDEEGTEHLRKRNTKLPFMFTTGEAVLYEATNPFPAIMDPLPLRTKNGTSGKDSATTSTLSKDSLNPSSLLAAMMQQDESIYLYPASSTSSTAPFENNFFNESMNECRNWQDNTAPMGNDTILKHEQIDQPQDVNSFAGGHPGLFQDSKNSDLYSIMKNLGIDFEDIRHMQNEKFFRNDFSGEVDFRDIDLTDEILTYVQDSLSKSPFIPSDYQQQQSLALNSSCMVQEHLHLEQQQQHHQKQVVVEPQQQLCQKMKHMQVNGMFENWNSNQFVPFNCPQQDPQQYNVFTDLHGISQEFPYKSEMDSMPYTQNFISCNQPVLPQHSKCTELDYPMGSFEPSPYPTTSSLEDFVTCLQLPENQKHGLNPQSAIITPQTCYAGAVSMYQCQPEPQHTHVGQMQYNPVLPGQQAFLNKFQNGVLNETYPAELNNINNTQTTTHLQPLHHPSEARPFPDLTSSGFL
Summary of the method: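 Measured in HG2L7.5c1 cells: CellTiter-Fluor signal (30 min incubation, 37C) for viability, then luciferase luminescence (30 min, room temperature). Compound contact time was 24 h at 37C, following a 5 h pre-incubation.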

[3] = qHTS assay to identify small molecule that activate the aryl hydrocarbon receptor (AhR) signaling pathway - cell viability counter screen (AID 743086); also: nearly all actives have a fitted effect of over 45% in size; also: potency is read from the fitted curve at half-maximal effect;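 as to viability change, negative = cytotoxic: HepG2 liver cells carrying the AhR DRE luciferase reporter; series mostly up to about 70 µM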
Summary of the method: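 HepG2-AhR-luc (HG2L7.5c1) cells, 4000/well, were preincubated 5 h at 37C, exposed to compound in qHTS format for 24 hr at 37C, then given CellTiter-Fluor for 30 min; viability was read as fluorescence in the reporter wells.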

[4] = qHTS assay to identify small molecule antagonists of the peroxisome proliferator-activated receptor gamma (PPARg) signaling pathway - cell viability counter screen (AID 743194); also: nearly all actives have a fitted effect of over 55% in size; also: potency is read from the fitted curve at half-maximal effect
Summary of the method: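 PPARg-UAS-bla HEK293H cells were plated, rested 5 h at 37 C, then treated with compounds plus rosiglitazone (50 nM final) for 17 h at 37 C; viability was then read by CellTiter-Glo luminescence after 30 min at room temperature.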

[5] = qHTS assay for small molecule agonists of the antioxidant response element (ARE) signaling pathway - cell viability counter screen (AID 743203; calls by dose curve; also: nearly all actives have a fitted effect of over 55% in size; also: potency is read from the fitted curve at half-maximal effect)
Summary of the method: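 ARE-bla HepG2 cells were plated, rested 5 h at 37C/5% CO2, then exposed to compounds in DMSO for 16 h. Viability was read as CellTiter-Glo luminescence after 30 min at room temperature, in the same wells as the ARE screen.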

[6] = biological target: Peroxisome proliferator-activated receptor gamma (Homo sapiens) (UniProt P37231); assay: qHTS assay to identify small molecule agonists of the peroxisome proliferator-activated receptor gamma (PPARg) signaling pathway (AID 743094; active = well fitted activation curve with a large enough effect in the signal ratio in the repeat runs, not every such curve was filed as active; the % refers to the signal ratio; also: potency is read from the fitted curve at half-maximal effect)
Sequence of Peroxisome proliferator-activated receptor gamma (Homo sapiens) (P37231 whole entry, looked up): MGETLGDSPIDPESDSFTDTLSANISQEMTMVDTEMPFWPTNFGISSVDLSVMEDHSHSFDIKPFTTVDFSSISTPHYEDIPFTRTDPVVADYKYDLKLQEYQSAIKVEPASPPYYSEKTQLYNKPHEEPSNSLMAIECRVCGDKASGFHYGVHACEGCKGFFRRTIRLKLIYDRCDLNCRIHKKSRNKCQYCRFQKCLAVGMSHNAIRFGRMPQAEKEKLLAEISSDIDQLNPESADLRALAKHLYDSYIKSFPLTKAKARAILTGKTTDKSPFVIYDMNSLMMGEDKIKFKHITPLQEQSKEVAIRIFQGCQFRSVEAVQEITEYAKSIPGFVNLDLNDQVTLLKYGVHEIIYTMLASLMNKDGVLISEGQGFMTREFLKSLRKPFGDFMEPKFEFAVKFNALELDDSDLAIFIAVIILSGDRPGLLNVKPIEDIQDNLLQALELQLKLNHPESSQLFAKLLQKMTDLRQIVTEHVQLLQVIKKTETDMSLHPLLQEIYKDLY
Summary of the method: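 GeneBLAzer PPARg UAS-bla HEK293H cells were plated, rested 5 h, then exposed to compounds for 17 h at 37C. Beta-lactamase activity was read by LiveBLAzer B/G FRET substrate fluorescence after 1 h at room temperature.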

[7] = qHTS assay for small molecule activators of the heat shock response signaling pathway - cell viability counter screen (AID 743209); also: nearly all actives have a fitted effect of over 50% in size; also: potency is read from the fitted curve at half-maximal effect
Summary of the method: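 HSE-bla HeLa cells plated overnight, then exposed to Tox21 compounds (23 nL in DMSO) for 5 h at 37 C. After the bla reporter read, CellTiter-Glo was added in the same wells and luminescence read after 30 min at room temperature.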

[8] = qHTS assay for small molecule agonists of the antioxidant response element (ARE) signaling pathway (AID 743202; active = well fitted activation curve with a large enough effect in the signal ratio in the repeat runs, not every such curve was filed as active; the % refers to the signal ratio; also: potency is read from the fitted curve at half-maximal effect)
Summary of the method: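 Read-out: LiveBLAzer B/G FRET substrate fluorescence after 2 h at room temperature, following 16 h compound treatment at 37 C of HepG2 cells carrying an ARE-driven beta-lactamase reporter.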

[9] = qHTS assay for small molecule activators of the heat shock response signaling pathway (AID 743210; active = well fitted activation curve with a large enough effect in the signal ratio in the repeat runs, with a control signal flat, not every such curve was filed as active; the % refers to the signal ratio; also: series mostly up to about 63 µM)
Summary of the method: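 HSE-bla HeLa cells (beta-lactamase reporter under heat shock response elements) were exposed to compounds for 5 h at 37 C, then loaded with LiveBLAzer B/G FRET substrate for 2.5 h at room temperature before fluorescence reading.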

[10] = biological target: Peroxisome proliferator-activated receptor gamma (Homo sapiens) (UniProt P37231); assay: qHTS assay to identify small molecule antagonists of the peroxisome proliferator-activated receptor gamma (PPARg) signaling pathway (AID 743191; calls by dose curve; also: nearly all actives have a fitted effect of over 30% in size; also: potency is read from the fitted curve at half-maximal effect)
Summary of the method: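 GeneBLAzer PPARg UAS-bla HEK293H cells carrying a UAS-driven beta-lactamase reporter were plated at 3000 cells/well, preincubated 5 h at 37C, then given compound for 17 h at 37C; LiveBLAzer B/G FRET substrate was read after 1 h at room temperature.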
% is scaled to controls: 0 for no effect and ±100 for the full control effect.

COc1cccc2c1C(=O)c1c(O)c3c(c(O)c1C2=O)C[C@@](O)(C(C)=O)C[C@@H]3O[C@H]1C[C@H](N)[C@H](O)[C@H](C)O1
active: Potency [1] 10.6 µM and 8.69 µM | Potency [2] 2.45 µM | Potency [3] 5.96 µM and 24.5 µM | Potency [4] 34.9 µM and 33.5 µM | Potency [5] 8.69 µM and 13.3 µM

CC1(C)[C@@H](O)CC[C@]2(C)[C@H]3C(=O)C=C4[C@@H]5C[C@@](C)(C(=O)O)CC[C@]5(C)CC[C@@]4(C)[C@]3(C)CC[C@@H]12
inactive: Potency [1] | Potency [2] | Potency [3] | Potency [6]
active: Potency [7] 48.4 µM

Cc1c(C)c([N+](=O)[O-])c(C(C)(C)C)c([N+](=O)[O-])c1C
inactive: Potency [1] | Potency [2] | Potency [3] | Potency [6] | Potency [8] | Potency [5] | Potency [7] | Potency [9]

Nc1nc2c(ncn2COCCO)c(=O)[nH]1
inactive: Potency [1] | Potency [2] | Potency [3] | Potency [4] | Potency [8] | Potency [5] | Potency [7] | Potency [9]

CC1=Nc2ccccc2C1(C)C
inactive: Potency [1] | Potency [2] | Potency [3] | Potency [4] | Potency [8] | Potency [5] | Potency [7]

Cc1c(C)c2c(c(C)c1O)CC[C@@](C)(CCC[C@H](C)CCC[C@H](C)CCCC(C)C)O2
inactive: Potency [1] | Potency [2] | Potency [3] | Potency [6] | Potency [5] | Potency [7]

Cc1cccc(C(=O)O)c1O
inactive: Potency [1] | Potency [2] | Potency [3] | Potency [6] | Potency [5]

CC1(C)CCC[C@]2(C)[C@H]3CC(=O)O[C@]3(C)CC[C@@H]12
inactive: Potency [1] | Potency [2] | Potency [3] | Potency [6] | Potency [5] | Potency [7] | Potency [9]

O=c1[nH]c(=O)n([C@H]2C[C@H](O)[C@@H](CO)O2)cc1F
inactive: Potency [1] | Potency [2] | Potency [3] | Potency [10] | Potency [7] | Potency [9]

CCCCOC(=O)CO
inactive: Potency [1] | Potency [2] | Potency [3] | Potency [6] | Potency [8] | Potency [5] | Potency [7] | Potency [9]

CCC(CC)(CC(=O)Nc1cccc(/C=C/c2nc(C3CCC3)cs2)c1)C(=O)O
active: Potency [2] 8.41 µM
inactive: Potency [1] | Potency [3] | Potency [6] | Potency [7] | Potency [9]

CCC(=O)OC(=O)CC
inactive: Potency [1] | Potency [2] | Potency [3] | Potency [6] | Potency [4] | Potency [5] | Potency [7] | Potency [9]

O=C1OC2(c3ccc(O)cc3Oc3cc(O)ccc32)c2ccc(N=C=S)cc21
inactive: Potency [1] | Potency [2] | Potency [3] | Potency [4] | Potency [5] | Potency [7]

CCCCOC(=O)CC
inactive: Potency [1] | Potency [2] | Potency [3] | Potency [10] | Potency [4] | Potency [8] | Potency [5] | Potency [7] | Potency [9]

O=C1CCc2ccc(OCCCCN3CCN(c4cccc(Cl)c4Cl)CC3)cc2N1
active: Potency [4] 15 µM | Potency [5] 16.8 µM | Potency [7] 26.6 µM
inactive: Potency [1] | Potency [2] | Potency [3]

CCCCCCCCCCCCCCCC[N+](C)(C)CC
inactive: Potency [2]
active: Potency [1] 21.1 µM and 48.7 µM | Potency [3] 18.8 µM and 48.7 µM | Potency [10] 23.7 µM | Potency [5] 54.6 µM | Potency [7] 39 µM and 23.7 µM

CCCCCCCCCCCCCC[N+](C)(C)C
inactive and 59.1 µM (active): Potency [1]
active: Potency [3] 16.8 µM and 52.7 µM and 54.4 µM | Potency [4] 18.8 µM and 24.5 µM and 29.8 µM | Potency [5] 23.5 µM and 17.2 µM and 26.6 µM | Potency [7] 21.1 µM and 15.5 µM and 23.7 µM
inactive: Potency [2]

CCCC(=O)OCCc1ccccc1
inactive: Potency [1] | Potency [2] | Potency [3] | Potency [6] | Potency [4] | Potency [5] | Potency [7] | Potency [9]

FC(F)(F)c1cccc(Cl)c1
inactive: Potency [1] | Potency [2] | Potency [3] | Potency [4] | Potency [8] | Potency [5] | Potency [7]

Cc1ccc(C)cc1
inactive: Potency [1] | Potency [2] | Potency [3] | Potency [4] | Potency [8] | Potency [5] | Potency [7] | Potency [9]

COc1ccc(-c2coc3cc(O)ccc3c2=O)cc1
active: Potency [2] 6.86 µM
inactive: Potency [1] | Potency [3] | Potency [6] | Potency [5] | Potency [7]

O=C(O)CN(CCN(CC(=O)O)CC(=O)O)CC(=O)O
inactive: Potency [1] | Potency [2] | Potency [3] | activity change, negative = cytotoxicity [4] 4.6% [at 2.7 µM] | activation [8] -0.355% [at 3.74 µM] | viability change, negative = cytotoxic [5] -5.36% [at 3.74 µM] | activity change, negative = cytotoxicity [7] 20.3% [at 2.7 µM] | activation [9] 0.0247% [at 2.7 µM]

OCC(F)(F)F
inactive: Potency [1] | Potency [2] | Potency [3] | Potency [6] | Potency [8] | Potency [5] | Potency [7] | Potency [9]

Cc1c2ccccc2c(C)c2c1ccc1ccccc12
active: Potency [2] 8.55 µM and 21.7 µM | Potency [3] 60.5 µM and 48.6 µM | Potency [4] 49 µM | Potency [5] 24.3 µM
inactive: Potency [1]

CC(=O)c1ccc(C(C)=O)cc1
inactive: Potency [1] | Potency [2] | Potency [3] | Potency [6] | Potency [8] | Potency [5] | Potency [7] | Potency [9]

C#C[C@]1(O)CC[C@H]2[C@@H]3[C@H](C)CC4=C(CCC(=O)C4)[C@H]3CC[C@@]21C
inactive: Potency [1] | Potency [2] | Potency [3] | Potency [4] | Potency [5] | Potency [7]
active: Potency [8] 23.7 µM

CC(=O)[C@H]1CC[C@H]2[C@@H]3CCC4=CC(=O)CC[C@]4(C)[C@H]3CC[C@]12C
inactive: Potency [1] | Potency [2] | Potency [3] | Potency [6] | Potency [5] | Potency [7] | Potency [9]

CC[N+](CC)(CC)CCOc1ccc(/C=C/c2ccccc2)cc1
inactive: Potency [1] | Potency [2] | Potency [3] | Potency [6] | Potency [4] | Potency [5] | Potency [7] | Potency [9]

CN(C)c1ccc(C(=C2C=CC(=[N+](C)C)C=C2)c2ccc(N(C)C)cc2)cc1
active: Potency [1] 10.6 µM and 3.05 µM and 7.7 µM | Potency [2] 2.42 µM | Potency [3] 9.44 µM and 19.2 µM and 24.3 µM | Potency [6] 8.49 µM | Potency [5] 9.64 µM and 10.9 µM and 11.9 µM | Potency [7] 1.73 µM and 4.36 µM and 6.68 µM

COC(=O)c1ccccc1C
inactive: Potency [1] | Potency [3] | Potency [6] | Potency [10] | Potency [8] | Potency [5] | Potency [7] | Potency [9]

S=C([S-])NCCNC(=S)[S-].S=C([S-])NCCNC(=S)[S-].[Mn+2].[Zn+2]
inactive: Potency [1] | Potency [2] | Potency [3] | Potency [7]
active: Potency [8] 4.73 µM

O=C1C(c2[nH]c3ccc(S(=O)(=O)O)cc3c2O)=Nc2ccc(S(=O)(=O)O)cc21
inactive: Potency [1] | Potency [3] | Potency [6] | Potency [10] | Potency [4] | Potency [5] | Potency [7] | Potency [9]

OC12N=C(c3ccccc3)SC1Cc1cc(Cl)ccc12 (stereo not given)
active: Potency [2] 24.3 µM
inactive: Potency [1] | Potency [6] | Potency [4] | Potency [5] | Potency [7]

CC(C)CCCCCOC(=O)CCS
inactive: Potency [1] | Potency [3] | Potency [6] | Potency [10] | Potency [7] | Potency [9]

c1cnccn1
inactive: Potency [1] | Potency [3] | Potency [6] | Potency [4] | Potency [8] | Potency [5] | Potency [7] | Potency [9]

Nc1nc(-c2ccccc2)cs1
inactive: Potency [1] | Potency [3] | Potency [6] | Potency [4] | Potency [5] | Potency [7]
